# Results published in ChEMBL document CHEMBL3988442, “University of Dundee, Small-Polar-MMV Screening Library” (2021).
# For some of these results: Results with a measured potency or affinity are listed apart.
# Key:
# Set-up in all cases: scale not given: direction of the effect not stated beside the values
# [1] = target: Protein translocase subunit SecA (Escherichia coli (strain K12)) (UniProt P10408); test: Assay to Identify E. coli SecA ATPase Inhibitors; format: functional; conditions: 30 µM
# [2] = target: T1, Ubiquitin-activating enzyme e1, putative (Leishmania donovani (strain BPK282A1)) (UniProt E9BSI1); test: Leishmania donovani Ubiquitin Activating Enzyme (LdE1); format: functional; conditions: 30 µM
# T1 sequence (whole entry): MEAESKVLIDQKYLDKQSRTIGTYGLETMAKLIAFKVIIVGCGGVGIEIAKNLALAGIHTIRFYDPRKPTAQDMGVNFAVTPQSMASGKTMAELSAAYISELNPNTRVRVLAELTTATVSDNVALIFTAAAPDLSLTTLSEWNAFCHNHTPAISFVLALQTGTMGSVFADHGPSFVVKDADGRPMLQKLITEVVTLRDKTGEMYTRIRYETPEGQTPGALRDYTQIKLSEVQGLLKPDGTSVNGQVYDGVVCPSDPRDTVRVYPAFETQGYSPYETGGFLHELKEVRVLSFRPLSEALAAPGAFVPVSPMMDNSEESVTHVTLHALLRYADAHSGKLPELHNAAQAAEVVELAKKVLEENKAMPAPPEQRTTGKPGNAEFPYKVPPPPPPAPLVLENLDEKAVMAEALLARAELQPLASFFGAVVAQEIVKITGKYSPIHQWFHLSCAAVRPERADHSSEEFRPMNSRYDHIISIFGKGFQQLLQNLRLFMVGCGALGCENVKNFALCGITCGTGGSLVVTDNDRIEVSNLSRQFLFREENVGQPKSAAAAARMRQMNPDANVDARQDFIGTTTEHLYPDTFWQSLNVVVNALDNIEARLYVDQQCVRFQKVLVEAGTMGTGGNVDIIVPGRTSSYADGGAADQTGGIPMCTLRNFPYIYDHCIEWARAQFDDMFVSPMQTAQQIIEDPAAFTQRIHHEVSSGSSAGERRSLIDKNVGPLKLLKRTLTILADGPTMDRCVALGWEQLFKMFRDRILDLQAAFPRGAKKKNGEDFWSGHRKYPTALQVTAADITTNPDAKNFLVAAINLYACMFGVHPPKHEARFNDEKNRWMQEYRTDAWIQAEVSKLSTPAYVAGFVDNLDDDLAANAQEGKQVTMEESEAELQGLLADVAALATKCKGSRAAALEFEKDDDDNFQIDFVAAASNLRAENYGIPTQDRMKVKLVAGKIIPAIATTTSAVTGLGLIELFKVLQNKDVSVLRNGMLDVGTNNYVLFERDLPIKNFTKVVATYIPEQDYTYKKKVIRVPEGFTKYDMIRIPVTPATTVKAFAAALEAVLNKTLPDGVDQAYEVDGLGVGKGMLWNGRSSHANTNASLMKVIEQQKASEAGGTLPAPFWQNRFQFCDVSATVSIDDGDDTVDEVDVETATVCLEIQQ
# [3] = target: T2, Aspartate--tRNA(Asp/Asn) ligase (Mycobacterium tuberculosis (strain ATCC 25618 / H37Rv)) (UniProt P9WFW3); test: Assay for Asp RNA synthetase-1 from Mycobacterium tuberculosis; format: functional; conditions: 30 µM; further: in the data most compounds retested in dose-response had high values
# T2 sequence (whole entry): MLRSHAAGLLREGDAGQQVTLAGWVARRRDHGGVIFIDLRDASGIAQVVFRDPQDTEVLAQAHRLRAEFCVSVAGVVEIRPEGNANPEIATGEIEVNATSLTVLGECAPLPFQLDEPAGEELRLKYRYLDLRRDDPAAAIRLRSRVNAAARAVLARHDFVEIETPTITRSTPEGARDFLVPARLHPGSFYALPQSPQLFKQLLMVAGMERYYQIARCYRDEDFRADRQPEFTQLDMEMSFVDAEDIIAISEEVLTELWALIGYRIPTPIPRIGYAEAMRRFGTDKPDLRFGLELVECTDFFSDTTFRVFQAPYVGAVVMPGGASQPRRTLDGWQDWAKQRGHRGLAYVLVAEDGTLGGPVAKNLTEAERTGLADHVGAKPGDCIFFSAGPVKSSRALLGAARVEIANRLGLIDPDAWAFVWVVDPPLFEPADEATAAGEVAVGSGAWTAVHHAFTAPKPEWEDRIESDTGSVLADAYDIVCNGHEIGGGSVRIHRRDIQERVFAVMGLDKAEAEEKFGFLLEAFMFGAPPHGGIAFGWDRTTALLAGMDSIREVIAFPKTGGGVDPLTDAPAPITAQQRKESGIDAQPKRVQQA
# [4] = target: AMP-activated protein kinase, AMPK (Homo sapiens) (UniProt P54646+O43741+P54619+Q9UGJ0+Q9Y478+Q13131+Q9UGI9); test: AMP-dependent Kinase enzyme assay. An in vitro enzyme assay that detects ADP turnover that is directly proportional to AMPK activity. This uses naive AMPK that is activated during the assay with MK-8722; format: functional; conditions: 30 µM
# [5] = target: Sialic acid-binding Ig-like lectin 9 (Homo sapiens) (UniProt Q9Y336); test: Hs-Siglec9 ALPHAscreen SOP 20170721; conditions: 10 µM
# Trypanosoma cruzi = test: Trypanosoma cruzi phosphomannomutase and mannose-1-phosphate guanylyltransferase assay; format: functional; conditions: 10 µM
# [6] = target: T3, Arginase-2, mitochondrial (Homo sapiens) (UniProt P78540); test: in vitro enzyme assay to detect the production of urea directly proportional to the activity of Arginase II; format: functional; conditions: 33.3 µM; further: in the data most compounds retested in dose-response had high values
# T3 sequence (whole entry): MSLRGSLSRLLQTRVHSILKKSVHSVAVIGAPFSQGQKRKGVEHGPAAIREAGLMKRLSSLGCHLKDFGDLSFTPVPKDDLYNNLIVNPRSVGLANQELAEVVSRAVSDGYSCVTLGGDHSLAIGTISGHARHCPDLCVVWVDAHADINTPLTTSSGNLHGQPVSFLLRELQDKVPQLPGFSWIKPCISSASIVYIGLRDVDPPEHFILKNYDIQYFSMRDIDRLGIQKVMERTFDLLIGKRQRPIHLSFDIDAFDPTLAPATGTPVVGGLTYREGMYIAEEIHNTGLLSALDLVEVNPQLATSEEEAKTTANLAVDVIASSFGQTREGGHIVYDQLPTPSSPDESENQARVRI
# [7] = target: T4, Proteasome subunit beta (Trypanosoma cruzi) (UniProt O96673); test: Trypanosoma cruzi proteasome chymotrypsin-like activity (TcProtChymo) assay.; further: in the data most compounds retested in dose-response had high values; format: functional; conditions: 9.37 µM
# T4 sequence (whole entry): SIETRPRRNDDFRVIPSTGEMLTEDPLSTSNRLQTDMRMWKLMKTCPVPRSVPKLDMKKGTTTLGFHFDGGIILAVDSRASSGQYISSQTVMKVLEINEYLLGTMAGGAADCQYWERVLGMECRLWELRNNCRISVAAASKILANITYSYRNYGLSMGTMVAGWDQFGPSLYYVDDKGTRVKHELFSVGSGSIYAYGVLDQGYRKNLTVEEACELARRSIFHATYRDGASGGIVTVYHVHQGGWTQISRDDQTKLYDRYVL
# Homo sapiens = species on record: Homo sapiens; test: To identify inhibition of the IFN signalling (Jak-Stat) pathway via expression of an eGFP reporter gene under the control of an IFN-stimulated response element (ISRE) containing MxA promoter.; format: functional; conditions: 30 µM
# [8] = target: Shiga toxin 2 (Escherichia coli O157:H7) (UniProt P09385+P09386); test: E. coli 0.157:H7 Shiga Toxin SOP - stx2 screening assay; format: functional; conditions: 30 µM
# [9] = target: T5, Tyrosyl-tRNA synthetase, putative (Trypanosoma cruzi (strain CL Brener)) (UniProt Q4DSP6); test: Trypanosoma cruzi tyrosyl tRNA synthetase (TcYRS) _High Tyrosine SOP; format: functional; conditions: 30 µM; further: in the data most compounds retested in dose-response had high values
# T5 sequence (whole entry): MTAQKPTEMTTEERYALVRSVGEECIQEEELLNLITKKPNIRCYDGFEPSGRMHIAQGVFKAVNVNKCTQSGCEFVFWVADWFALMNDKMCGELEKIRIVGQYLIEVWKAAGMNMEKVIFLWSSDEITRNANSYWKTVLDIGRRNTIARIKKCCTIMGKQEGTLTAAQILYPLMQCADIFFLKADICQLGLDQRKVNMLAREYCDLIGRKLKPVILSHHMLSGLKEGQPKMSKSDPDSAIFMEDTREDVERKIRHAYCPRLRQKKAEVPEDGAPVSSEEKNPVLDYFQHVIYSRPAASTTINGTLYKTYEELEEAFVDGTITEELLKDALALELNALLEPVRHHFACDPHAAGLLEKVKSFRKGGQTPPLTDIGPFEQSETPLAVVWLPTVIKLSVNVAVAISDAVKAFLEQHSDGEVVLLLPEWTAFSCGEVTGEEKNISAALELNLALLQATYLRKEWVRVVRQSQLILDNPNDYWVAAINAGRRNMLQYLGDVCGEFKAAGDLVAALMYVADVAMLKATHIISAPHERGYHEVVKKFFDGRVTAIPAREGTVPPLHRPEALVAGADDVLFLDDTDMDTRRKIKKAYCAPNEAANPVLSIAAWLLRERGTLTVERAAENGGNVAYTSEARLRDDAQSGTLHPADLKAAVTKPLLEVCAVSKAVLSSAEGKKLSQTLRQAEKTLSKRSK
# [10] = target: T5, Tyrosyl-tRNA synthetase, putative (Trypanosoma cruzi (strain CL Brener)); test: Trypanosoma cruzi tyrosyl tRNA synthetase (TcYRS) SOP; format: functional; conditions: 30 µM
# [11] = target: Chromo domain-containing protein 1 (Saccharomyces cerevisiae (strain ATCC 204508 / S288c) (Baker's yeast)) (UniProt P32657); test: ScCHD-1 Enzyme Inhibition Assay; format: functional; conditions: 30 µM; further: in the data most compounds retested in dose-response had high values
# Chromo domain-containing protein 1 (Saccharomyces cerevisiae (strain ATCC 204508 / S288c) (Baker's yeast)), sequence (P32657 whole entry, the tested form may be a part): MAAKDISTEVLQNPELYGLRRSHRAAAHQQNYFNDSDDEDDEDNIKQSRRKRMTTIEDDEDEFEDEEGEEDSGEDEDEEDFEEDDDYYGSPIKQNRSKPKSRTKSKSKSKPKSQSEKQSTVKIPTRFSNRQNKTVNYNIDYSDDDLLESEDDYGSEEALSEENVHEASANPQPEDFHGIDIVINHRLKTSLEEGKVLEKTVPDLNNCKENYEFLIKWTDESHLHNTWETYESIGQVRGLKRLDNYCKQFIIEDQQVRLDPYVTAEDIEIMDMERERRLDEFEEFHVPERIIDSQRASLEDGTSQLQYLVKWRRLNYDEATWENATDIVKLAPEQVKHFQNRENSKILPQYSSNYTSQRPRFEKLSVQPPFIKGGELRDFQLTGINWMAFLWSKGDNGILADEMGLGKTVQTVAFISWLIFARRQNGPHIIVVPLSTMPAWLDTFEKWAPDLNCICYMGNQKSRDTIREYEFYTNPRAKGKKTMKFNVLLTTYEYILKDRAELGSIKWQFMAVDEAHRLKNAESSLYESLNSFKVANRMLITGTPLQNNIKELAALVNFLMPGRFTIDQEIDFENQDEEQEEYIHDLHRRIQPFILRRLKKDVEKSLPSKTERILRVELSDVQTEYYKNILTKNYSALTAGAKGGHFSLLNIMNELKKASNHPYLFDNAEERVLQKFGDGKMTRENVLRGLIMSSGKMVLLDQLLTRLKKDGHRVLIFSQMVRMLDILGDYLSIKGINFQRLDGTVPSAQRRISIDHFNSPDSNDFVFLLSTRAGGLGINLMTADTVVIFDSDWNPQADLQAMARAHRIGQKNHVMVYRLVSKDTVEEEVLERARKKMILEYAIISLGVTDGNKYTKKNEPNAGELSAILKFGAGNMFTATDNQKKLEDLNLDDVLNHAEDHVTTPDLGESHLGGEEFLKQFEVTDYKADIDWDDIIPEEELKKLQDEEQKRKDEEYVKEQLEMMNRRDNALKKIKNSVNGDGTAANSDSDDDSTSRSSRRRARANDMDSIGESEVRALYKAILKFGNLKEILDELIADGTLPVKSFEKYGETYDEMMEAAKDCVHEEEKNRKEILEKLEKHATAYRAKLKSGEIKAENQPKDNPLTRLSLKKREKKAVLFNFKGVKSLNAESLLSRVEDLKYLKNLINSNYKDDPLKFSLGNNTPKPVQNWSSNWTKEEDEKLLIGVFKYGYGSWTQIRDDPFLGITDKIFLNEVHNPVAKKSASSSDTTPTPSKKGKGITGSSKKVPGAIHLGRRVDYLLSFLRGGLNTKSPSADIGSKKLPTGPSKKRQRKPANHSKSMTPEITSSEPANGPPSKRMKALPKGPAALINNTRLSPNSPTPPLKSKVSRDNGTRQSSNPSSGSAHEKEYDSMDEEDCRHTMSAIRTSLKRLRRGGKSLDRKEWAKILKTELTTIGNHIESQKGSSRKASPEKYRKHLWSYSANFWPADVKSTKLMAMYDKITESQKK
# Protein translocase subunit SecA (Escherichia coli (strain K12)), sequence (P10408 whole entry): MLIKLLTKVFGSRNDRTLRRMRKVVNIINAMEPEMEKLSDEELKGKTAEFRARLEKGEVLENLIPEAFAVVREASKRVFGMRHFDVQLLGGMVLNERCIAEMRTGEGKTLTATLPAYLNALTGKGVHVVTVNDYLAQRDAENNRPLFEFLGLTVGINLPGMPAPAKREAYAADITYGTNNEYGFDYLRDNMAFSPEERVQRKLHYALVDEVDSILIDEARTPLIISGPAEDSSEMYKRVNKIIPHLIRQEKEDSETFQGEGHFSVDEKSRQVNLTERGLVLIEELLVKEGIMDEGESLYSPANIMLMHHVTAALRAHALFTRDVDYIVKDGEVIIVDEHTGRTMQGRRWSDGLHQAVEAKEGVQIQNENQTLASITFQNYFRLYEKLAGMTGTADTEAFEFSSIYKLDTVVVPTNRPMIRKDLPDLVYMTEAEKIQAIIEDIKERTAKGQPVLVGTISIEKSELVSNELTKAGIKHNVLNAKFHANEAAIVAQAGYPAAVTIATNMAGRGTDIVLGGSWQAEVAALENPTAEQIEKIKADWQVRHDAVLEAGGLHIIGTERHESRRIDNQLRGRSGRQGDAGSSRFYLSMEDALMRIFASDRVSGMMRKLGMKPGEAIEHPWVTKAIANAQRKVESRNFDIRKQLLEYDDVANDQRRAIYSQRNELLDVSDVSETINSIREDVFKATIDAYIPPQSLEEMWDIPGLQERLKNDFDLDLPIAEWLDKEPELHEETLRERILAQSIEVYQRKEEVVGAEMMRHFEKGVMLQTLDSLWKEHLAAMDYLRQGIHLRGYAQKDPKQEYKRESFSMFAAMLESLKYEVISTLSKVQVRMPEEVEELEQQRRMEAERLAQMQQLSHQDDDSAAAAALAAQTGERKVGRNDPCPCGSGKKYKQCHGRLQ
# Sialic acid-binding Ig-like lectin 9 (Homo sapiens), sequence (Q9Y336 whole entry): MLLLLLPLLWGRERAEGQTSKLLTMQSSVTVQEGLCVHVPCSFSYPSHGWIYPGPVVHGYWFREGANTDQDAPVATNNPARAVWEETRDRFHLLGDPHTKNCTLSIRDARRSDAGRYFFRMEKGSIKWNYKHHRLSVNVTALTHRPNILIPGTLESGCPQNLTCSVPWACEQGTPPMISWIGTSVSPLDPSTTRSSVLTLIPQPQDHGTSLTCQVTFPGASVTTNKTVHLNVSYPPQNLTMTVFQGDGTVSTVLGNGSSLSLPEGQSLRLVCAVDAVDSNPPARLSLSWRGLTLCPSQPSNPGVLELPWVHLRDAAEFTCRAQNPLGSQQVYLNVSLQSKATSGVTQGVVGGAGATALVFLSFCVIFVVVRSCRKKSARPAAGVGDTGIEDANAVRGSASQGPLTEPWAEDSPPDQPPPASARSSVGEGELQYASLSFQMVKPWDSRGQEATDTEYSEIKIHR
Compound,Percent Effect [1] [%],Percent Effect [2] [%],Percent Effect [3] [%],Percent Effect [4] [%],Percent Effect [5] [%],Percent Effect (Trypanosoma cruzi) [%],Percent Effect [6] [%],Percent Effect [7] [%],Percent Effect (Homo sapiens) [%],Percent Effect [8] [%],Percent Effect [9] [%],Percent Effect [10] [%],Percent Effect [11] [%]
O=C1N(c2cncnc2)CCC12CCCN(Cc1ccccn1)C2 (stereo not given),-4,5.2,3.89,3.31,8.64,-1.28,2.76,2.5,-1.38,-38.2,4.3,8.64,0.251
CCOCC(O)CN1CCN(C(=O)Cc2ccccc2Cl)CC1 (stereo not given),-5.33,0,-2.7,8.88,-1.32,-8.08,4.21,9.36,14,19.1,0.49,-2.44,-1.37
CN(Cc1cncnc1)[C@H]1CN(CC2CC2)[C@@H]2CCCO[C@@H]21,-2.97,10.7,3.35,-6.16,2.33,4.44,-51.8,11.6,-0.287,-9.01,5.21,2.5,-8.19
Cc1nc(NCC2CC2)nc2c1COCC21CCN(C)C1 (stereo not given),-1.26,18.7,-1.49,0.667,-4.41,2.17,46.4,19.1,2.6,2.88,4.25,16.7,-6.2
CO[C@H]1CCN(Cc2ccccn2)[C@@H]2CN(Cc3ccco3)C[C@H]12,-4.75,9.33,-1.34,0.435,4.87,-3.34,2.64,17.7,-12.9,-18.4,9.52,15.4,-1.8
COc1ccc(CN2C[C@@H]3OCCN(c4ncccn4)[C@@H]3C2)cc1,1.18,0,3.34,11.4,2.48,-4.13,2.1,3.61,22.3,-20,1.06,-1.28,0.371
c1cc(CO[C@@H]2CC[C@H]3[C@H]2OCCN3CC2CCOCC2)ccn1,1.51,16.2,5.55,7.58,-13.8,-4.79,-0.319,3.51,45.1,-7.6,2.16,10.3,-9.05
CCOCC(O)CN1CCN(C(=O)Cc2ccccc2C)CC1 (stereo not given),1.46,13.2,-3.28,-1.09,0.779,-8.65,8.43,8.69,20,30.3,0.49,9.76,-8.57
O=C(C1CCC1)N1CCC2(CC1)OCCO2,-3.54,-2.63,-4.73,2.75,1.15,-1.85,7.1,6.04,5.13,-1.29,0,5.2,-0.64
Cc1n[nH]c2c1C(c1ccc(O)c(Cl)c1)SCC(=O)N2 (stereo not given),-3.6,4,-0.755,21.6,4.97,-3.73,-6.16,5.18,10.7,-29.6,9.52,15.4,-4.99
